One test has as its system SIK2. As to conditions: n = 1.
A further test concerns SIK. To be noted: concentration: 1 μM, replicates: in singlicate; n = 1.
Another test has as its system SLK. To be noted: n = 1.
The next test concerns T1, SNARK.
T1 construct: gene NUAK2
As to conditions: n = 1.

The test system of another test is SNRK. As to conditions: concentration: 1 μM, replicates: in singlicate; n = 1.
The next test concerns SRC. As to conditions: n = 1.
For the next test, the system named is SRMS. To be noted: concentration: 1 μM, replicates: in singlicate; n = 1.
The subject of the next test is SRPK1. As to conditions: n = 1.
Another test relates to SRPK2. As to conditions: concentration: 1 μM, replicates: in singlicate; n = 1.
In the next test the test system is SRPK3. As to conditions: concentration: 1 μM, replicates: in singlicate; n = 1.
Where [1] appears, read: concentration: 1 μM, replicates: in singlicate.
The mark [2] stands for this setting: concentration: 1 μM,replicates: in singlicate, 1 µM.

Structures are written as SMILES. “And” between values parts separate entries of the source, which are not always exact repeats. Equal entries are not always repeated. Where two headings read alike, the source gives them in different places.

These results are taken from PMC5540273 (PLoS ONE, 2017).
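Further: KINOMEscan kinase panel screen.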

Turning to `Cn1ccc2ncnc(Oc3cccc(C(=O)Nc4ccccc4)c3)c21`, the “%Inh” value with SIK2 (setting [1]) is 5%; with SIK, 15%; in the test with SLK (setting [1]) it was 13%; in the test with SNARK (setting [1]), 23%; in the test on SNRK, 9%; in the test with SRC (setting [1]), 0%. For the same compound, the “%Inh” value with SRMS, with SRPK1 (setting [1]), with SRPK2 and in the test with SRPK3 was 0% in each case.
In the case of `COc1cc(Nc2nccc(N3CCC(NC(=O)Nc4cc(C)ccc4C)C3)n2)cc(OC)c1OC` (stereo not drawn) [GSK1379762], the “%Inh” value is reported as 6% in the test on SIK2 (setting [1]); 0% in the test on SIK; 23% with SLK (setting [1]); 23% in the test with SNARK (setting [1]); 0% in the test on SNRK; 24% with SRC (setting [1]). Moreover, the “%Inh” value in the test on SRMS came out at 0%; with SRPK1 (setting [1]) it was 53%; in the test with SRPK2, 0%; with SRPK3 it was 29%.
`O=C(Nc1ccc2c(c1)OCO2)NC1CCN(c2ccnc(Nc3ccc(F)cc3)n2)C1` (stereo not drawn) [GSK1379724]: the “%Inh” value in the test on SIK2 (setting [1]) amounted to 0%; in the test on SIK, 0%; in the test on SLK (setting [1]), 10%; in the test on SNARK (setting [1]) it was 0%; in the test on SNRK, 0%; in the test on SRC (setting [1]) it was 0%. Also, the “%Inh” value with SRMS came out at 0%; in the test on SRPK1 (setting [1]) it was 0%; in the test on SRPK2, 0%; with SRPK3, 5%.
`Cl.c1ccc(-c2n[nH]cc2-c2ccnc(-c3ccc(CN4CCOCC4)cc3)c2)nc1` [GW776245]: the “%Inh” value in the test with SIK2 (setting [1]) came to 0%; with SIK, 23%; in the test with SLK (setting [1]) it was 0%; in the test on SNARK (setting [1]) it was 0%; in the test on SNRK, 0%; with SRC (setting [1]) it was 15%. Besides, the “%Inh” value in the test on SRMS is recorded as 0%; in the test with SRPK1 (setting [1]), 0%; in the test on SRPK2, 0%; in the test on SRPK3, 41%.
Regarding `Cc1cc(-c2ccc3c(c2)CC[C@@H](N[C@@H](C)c2ccccc2)C3)cnc1N.Cl` [GW412617], the “%Inh” value was found to be 3% in the test on SIK2 (setting [1]); 12% in the test on SIK; 29% in the test with SLK (setting [1]); 8% with SNARK (setting [1]); 0% in the test on SNRK; 4% with SRC (setting [1]). For the same compound, the “%Inh” value with SRMS is 0%; with SRPK1 (setting [1]), 24%; in the test on SRPK2, 0%; in the test with SRPK3, 9%.
With `CSc1nn2c(=O)cc(N3CCOCC3)nc2n1Cc1cccc(C(F)(F)F)c1C` [GSK2363608], the “%Inh” value is 4% and 0% in the test with SIK2 (setting [2]); 0% in the test with SIK; 20% and 3% with SLK (setting [2]); 18% and 0% in the test with SNARK (setting [2]); 0% with SNRK; 3% and 0% with SRC (setting [2]). The “%Inh” value is 0% in the test with SRMS; 34% and 16% in the test with SRPK1 (setting [2]); 0% in the test with SRPK2; 0% in the test on SRPK3.
For `Cn1cncc1-c1ccc2ncnc(Nc3ccc(OCc4ccccc4)cc3)c2c1` [GW320571], the “%Inh” value in the test with SIK2 (setting [1]) is given as 13%; in the test on SIK it was 6%; in the test with SLK (setting [1]), 19%; with SNARK (setting [1]) it was 0%; with SNRK, 86%; with SRC (setting [1]), 2%. The “%Inh” value in the test with SRMS is given as 0%; in the test with SRPK1 (setting [1]), 0%; with SRPK2, 0%; in the test on SRPK3 it was 25%.
As for `COc1ccccc1CNC(=O)c1cc(C(=O)c2ccccc2C)c[nH]1` [GSK364507], the “%Inh” value stood at 0% in the test with SIK2 (setting [1]); 14% with SIK; 5% in the test with SLK (setting [1]); 0% in the test with SNARK (setting [1]); 0% in the test on SNRK; 0% in the test with SRC (setting [1]). For the same compound, the “%Inh” value in the test on SRMS was found to be 0%; in the test on SRPK1 (setting [1]), 26%; in the test on SRPK2, 0%; with SRPK3 it was 0%.
For the compound `COC(=O)c1c(-c2ccccc2)c2cc(OC)ccc2c(=O)n1Cc1ccccc1`, the “%Inh” value in the test on SIK2 (setting [1]) is reported as 6%; with SIK, 1%; in the test with SLK (setting [1]) it was 0%; with SNARK (setting [1]), 12%; with SNRK it was 1%; with SRC (setting [1]) it was 8%. Moreover, the “%Inh” value in the test with SRMS is given as 0%; in the test with SRPK1 (setting [1]), 5%; in the test on SRPK2 it was 9%; in the test with SRPK3, 11%.
Turning to `O=C(Nc1n[nH]c2nc(-c3nccs3)c(Br)cc12)C1CCCC1` [SB-742609], the “%Inh” value in the test with SIK2 (setting [1]) turned out to be 0%; in the test with SIK it was 5%; in the test on SLK (setting [1]), 7%; in the test with SNARK (setting [1]), 0%; with SNRK, 0%; in the test with SRC (setting [1]) it was 0%. The “%Inh” value in the test with SRMS is 0%; in the test with SRPK1 (setting [1]), 0%; in the test with SRPK2 it was 0%; in the test with SRPK3, 13%.
As to `COc1ccc(Nc2nccc(-c3cccc(NC(=O)c4cc5cc(F)ccc5[nH]4)c3)n2)cc1` [GSK1229782], the “%Inh” value in the test on SIK2 (setting [1]) is given as 1%; with SIK, 17%; in the test with SLK (setting [1]) it was 29%; with SNARK (setting [1]), 33%; with SNRK it was 0%; in the test with SRC (setting [1]), 63%. The “%Inh” value turned out to be 0% in the test with SRMS, 44% with SRPK1 (setting [1]), 18% with SRPK2 and 0% with SRPK3.
On to `COc1ccc(Nc2nccc(NCCNC(=O)Nc3ccccc3F)n2)cc1` [GSK1379901], for which the “%Inh” value in the test on SIK2 (setting [1]) came out at 2%; in the test with SIK, 0%; with SLK (setting [1]) it was 11%; in the test with SNARK (setting [1]), 0%; in the test with SNRK it was 0%; in the test with SRC (setting [1]), 0%. Also, the “%Inh” value in the test with SRMS, with SRPK1 (setting [1]), in the test with SRPK2 and in the test on SRPK3 was 0% each time.
For the compound `O=c1cc(N2CCOCC2)nc2n(Cc3cccc(Cl)c3Cl)ccn12` [GSK2286295], the “%Inh” value with SIK2 (setting [1]) is 0%; in the test with SIK, 0%; in the test on SLK (setting [1]), 17%; in the test with SNARK (setting [1]), 0%; in the test with SNRK, 0%; in the test with SRC (setting [1]), 3%. The “%Inh” value in the test with SRMS is listed as 0%; in the test on SRPK1 (setting [1]), 34%; with SRPK2, 0%; in the test with SRPK3 it was 0%.
As to `Cc1c(Cn2ccn3c(=O)cc(N4CCOCC4)nc23)cccc1C(F)(F)F` [GSK2289044], the “%Inh” value is 0% with SIK2 (setting [1]); 0% in the test on SIK; 13% in the test on SLK (setting [1]); 5% with SNARK (setting [1]); 0% in the test on SNRK; 0% in the test on SRC (setting [1]). For the same compound, the “%Inh” value with SRMS was determined as 0%; with SRPK1 (setting [1]), 12%; in the test with SRPK2 it was 0%; in the test with SRPK3, 0%.
On to `Cc1cccc(-c2nc(Nc3cccc(C(N)=O)c3)c3ccccc3n2)n1` [GW876019], for which the “%Inh” value is given as 63% with SIK2 (setting [1]); 14% with SIK; 14% in the test with SLK (setting [1]); 0% in the test on SNARK (setting [1]); 0% in the test with SNRK; 0% in the test on SRC (setting [1]). Further, the “%Inh” value with SRMS worked out at 33%; in the test on SRPK1 (setting [1]), 17%; with SRPK2 it was 23%; in the test on SRPK3, 4%.
With `Cc1cccc(-c2nc(Nc3ccc4[nH]ncc4c3)c3ccccc3n2)n1` [GW857175], the “%Inh” value with SIK2 (setting [1]) is 0%; in the test on SIK it was 0%; in the test on SLK (setting [1]), 16%; in the test on SNARK (setting [1]), 15%; with SNRK, 10%; with SRC (setting [1]), 28%. Also, the “%Inh” value is 25% in the test with SRMS, 16% in the test on SRPK1 (setting [1]), 0% in the test with SRPK2 and 28% with SRPK3.
For `Cc1nnc(-c2ccc3occ(-c4ccc(S(C)=O)cc4)c3c2)[nH]1` (stereo not drawn), the “%Inh” value stood at 19% in the test with SIK2 (setting [1]); 7% in the test with SIK; 50% with SLK (setting [1]); 11% in the test with SNARK (setting [1]); 0% in the test with SNRK; 9% in the test with SRC (setting [1]). Further, the “%Inh” value with SRMS turned out to be 0%; in the test with SRPK1 (setting [1]), 27%; in the test on SRPK2, 0%; in the test with SRPK3, 0%.
In the case of `Cc1ccc(NC(=O)Nc2cccc(Cl)c2)cc1-c1ccc(C(=O)Nc2ccncc2)cc1` [GSK1398468], the “%Inh” value with SIK2 (setting [1]) is listed as 0%; with SIK, 5%; in the test on SLK (setting [1]) it was 6%; in the test with SNARK (setting [1]), 0%; in the test with SNRK it was 2%; in the test on SRC (setting [1]) it was 0%. The “%Inh” value in the test on SRMS, with SRPK1 (setting [1]), in the test on SRPK2 and in the test on SRPK3 was 0% in each case.
